Results taken from PubChem BioAssay (Tox21).
Values without a mark were called inactive. Calls of active or inactive are those of the source. Calls come from the whole dose curve; as a rule, active = well fitted curve in the direction sought with a large enough effect in the repeat runs; inconclusive = weak or mixed curves; inactive = flat fitted curve, though single readings scatter.

assay: qHTS assay to test for compound auto fluorescence at 590 nm (red) in HepG2 cell free culture (AID 720684); conditions: cell-free medium autofluorescence, red 540/590 nm; series mostly up to 91.3 µM
Text: U.S. Tox21 Program National Center for Advancing Translational Sciences [NCATS] NIH Chemical Genomics Center [NCGC] U.S. Environmental Protection Agency [EPA] National Institutes of Environmental Health Sciences [NIEHS] National Toxicology Program [NTP] U.S. Food and Drug Administration [FDA] Tox21 Assay Overview: Compound auto fluorescence often interferes with screening of the compound library against various biological targets and signaling pathways. Some of these compounds may have fluorophoric properties. Such properties may interfere with the assay outputs resulting in false positives and/or negatives. To decrease such complications and ensure the compound activities are relevant in terms of biological response, the Tox21 10K compound library was screened for auto fluorescence. From the fluorophores used as reporter signals in our screening assays, the auto fluorescence equivalencies of compounds against three fluorophores have been evaluated: Triamterene, Fluorescein and Rose Bengal sodium for blue, green and red fluorescence, respectively. The fluorescence intensities were measured using Excitation/Emission wavelengths at 405/460nm, 485/535nm and 540/590nm for blue, green and red labels, respectively. This assay includes the red fluorescence data.
Tox21 Assay Protocol Summary: 5 uL of culture medium (MEM containing 10% FBS) per well was dispensed into black wall/clear bottom 1536-well plates using a Multidrop Combi Dispenser (ThermoFisher Scientific, Waltham, MA). After 23 nL compound or DMSO vehicle was transferred into assay plate by a pintool work station (Kalypsys, San Diego, CA), fluorescence intensities in the assay plates were measured by an Envision (PerkinElmer, Shelton, CT) plate reader using three labels for measuring blue, green and red fluorescence at […] 460, 535 and 590nm respectively.
% is set by controls: 0 for no effect and ±100 for the full control effect.

Row | Structure (SMILES) | outcome | fluorescence, % of Rose Bengal
1 | OC[P+](CO)(CO)CO | inactive | –
2 | CCC[N+](CCC)(CCC)CCC | inactive | –
3 | Nc1cc(Cl)cc(C(=O)O)c1Cl | inactive | –
4 | ClCc1ccccc1Cl | inactive | –
5 | Cc1nc(N(C)C)nc(OC(=O)N(C)C)c1C | inactive | –
6 | CC(O)CN1CCN(CC(=O)[O-])CCN(CC(=O)[O-])CCN(CC(=O)[O-])CC1.[Gd+3] (stereo not given) | inactive | –
7 | CCOP(=S)(OCC)Oc1ccc(S(C)=O)cc1 (stereo not given) | inactive | –
8 | CCN(C(C)=O)c1cccc(-c2ccnc3c(C#N)cnn23)c1 | inactive | –
9 | C=CCN1C[C@H](C)N([C@H](c2ccc(C(=O)N(CC)CC)cc2)c2cccc(OC)c2)C[C@H]1C | inactive | –
10 | CCCCCCCCCCCC[N+](C)(C)CCOc1ccccc1 | inactive | –
11 | O=C(O)c1cc(Cl)ccc1Cl | inactive | –
12 | CN(C1CCCCC1)C1CCCCC1 | inactive | –
13 | CN1C(=O)CN=C(c2ccccc2)c2cc([N+](=O)[O-])ccc21 | inactive | –
14 | Clc1ccccc1 | inactive | –
15 | CCCC[P+](CC)(CCCC)CCCC (tested in a mixture with another compound) | inactive | –
16 | CC(C)(C)NCC(O)c1cc(Cl)c(N)c(C(F)(F)F)c1 (stereo not given) | inactive | –
17 | CCCC[N+](CCCC)(CCCC)CCCC | inactive | –
18 | CCCCNC(=O)OCC#CI | inactive | –
19 | CCOP(=S)(OCC)SCSc1cc(Cl)ccc1Cl | inactive | –
20 | [Cl-].[Cl-].[Hg+2] | inactive | –

Row | Structure (SMILES) | outcome | fluorescence, % of Rose Bengal
21 | O=C1CC[C@@]2(O)[C@H]3Cc4ccc(O)c5c4[C@@]2(CCN3CC2CC2)[C@H]1O5 | inactive | –
22 | CCCBr | inactive | –
23 | COC1=CC(=O)O[C@@H](/C=C/c2ccc3c(c2)OCO3)C1 | inactive | –
24 | CN[C@@H](C)[C@H](O)c1ccccc1 | inactive | –
25 | Clc1ccc(Cl)c(Cl)c1 | inactive | –
26 | CCCN(CCC)c1c([N+](=O)[O-])cc(C(C)C)cc1[N+](=O)[O-] | inactive | –
27 | N#CC(C#N)=C(C#N)C#N | inactive | –
28 | CC(C)[C@@H](C(=O)O[C@@H](C#N)c1cccc(Oc2ccccc2)c1)c1ccc(Cl)cc1 | inactive | –
29 | CCOP(=S)(S)OCC | inactive | –
30 | CCCCCCCCCCCCN=C(N)N | – | 0.0947% [at 3.72 µM]
31 | CCC1(CCC(C)C)C(=O)NC(=O)NC1=O | inactive | –
32 | O=C(Cc1ccccc1)c1ccccc1 | inactive | –
33 | CCc1ccccc1N | inactive | –
34 | CCC(C)Cl (stereo not given) | inactive | –
35 | Clc1ccc2ccccc2c1 | inactive | –
36 | NC(=S)c1c(Cl)cccc1Cl | inactive | –
37 | CCCCCl | inactive | –
38 | CCOC(=O)c1cn2nc(OP(=S)(OCC)OCC)cc2nc1C | inactive | –
39 | O=S(=O)(Cl)Cl | inactive | –
40 | CCc1cnc(C2=NC(C)(C(C)C)C(=O)N2)c(C(=O)O)c1 (stereo not given) | inactive | –
